Test results as given in PubChem BioAssay (NCI).
The panel holds about 83,000 compounds, 20% with a hit somewhere; the sample as a whole holds those more often.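 Method: cells in 96-well plates; compound added at one concentration; 48 h incubation; percent growth measured; values under 10 scored active.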 A number with no mark means an inactive call. Active and inactive are the calls of the source.

Experiments:
Experiment in all cases: NCI-60 one-dose screen, 48 h (100 = growth as untreated, 0 = no growth, -100 = all killed)
HCT-15 colon = conditions: 10 µM unless noted
HT29 colon = conditions: 10 µM unless noted
SNB-75 CNS = conditions: 10 µM unless noted
SNB-19 CNS = conditions: 10 µM unless noted
U251 CNS = conditions: 10 µM unless noted
PC-3 prostate = conditions: 10 µM unless noted
SK-MEL-5 melanoma = conditions: 10 µM unless noted
UACC-62 melanoma = conditions: 10 µM unless noted
LOX IMVI melanoma = conditions: 10 µM unless noted
SK-MEL-28 melanoma = conditions: 10 µM unless noted
SK-MEL-2 melanoma = conditions: 10 µM
EKVX NSCLC = conditions: 10 µM unless noted
SN12C renal = conditions: 10 µM unless noted
UO-31 renal = conditions: 10 µM unless noted
TK-10 renal = conditions: 10 µM unless noted
ACHN renal = conditions: 10 µM unless noted
CAKI-1 renal = conditions: 10 µM unless noted
A498 renal = conditions: 10 µM unless noted
CCRF-CEM leukemia = conditions: 10 µM unless noted
MOLT-4 leukemia = conditions: 10 µM unless noted

Row | Compound | growth (HCT-15 colon) | growth (HT29 colon) | growth (SNB-75 CNS) | growth (SNB-19 CNS) | growth (U251 CNS) | growth (PC-3 prostate) | growth (SK-MEL-5 melanoma) | growth (UACC-62 melanoma) | growth (LOX IMVI melanoma) | growth (SK-MEL-28 melanoma) | growth (SK-MEL-2 melanoma) | growth (EKVX NSCLC) | growth (SN12C renal) | growth (UO-31 renal) | growth (TK-10 renal) | growth (ACHN renal) | growth (CAKI-1 renal) | growth (A498 renal) | growth (CCRF-CEM leukemia) | growth (MOLT-4 leukemia)
1 | C=C1C(=O)O[C@H]2[C@H]1CC/C(C=Nc1c(N)cc(C(F)(F)F)cc1C(F)(F)F)=C\CC[C@@]1(C)O[C@@H]21 | -31.1% (active) | -15.2% (active) | 48.6% | 36.8% | 8.57% (active) | -12.8% (active) | -43.6% (active) | -57.1% (active) | -87.5% (active) | -17.2% (active) | -39.1% (active) | -36.2% (active) | -43.2% (active) | -89.8% (active) | -41% (active) | -89.4% (active) | -59.3% (active) | 34.8% | 4.15% (active) | -13.5% (active)
2 | COc1ccc(-c2nocc2-c2cc(OC)c(OC)c(OC)c2)cc1 | 9.74% (active) | 0.361% (active) | 32.8% | 34.9% | 19.1% | 29% | 7.25% (active) | 13% | 43.5% | 49.8% | 41.5% | 54.2% | 50% | 36.3% | 67.3% | 39.6% | 31.2% | – | 22.7% | 20.4%
3 | Cc1ccsc1C(NC(=O)c1ccccc1)c1cc(Cl)c2cccnc2c1O (centres undefined) | 13.4% | 29.2% | 30% | 15.3% | 6.52% (active) | 18.3% | 4.33% (active) | -22.3% (active) | 8.58% (active) | 45.4% | 12.6% | 18.2% | 23.2% | 2.22% (active) | 27.6% | 10.8% | 15.7% | – | 9.96% (active) | 14.6%
4 | CC1(O)CCC(Nc2cc(-c3ccc(C(F)(F)F)cc3)c(C#N)c3nc4ccccc4n23)CC1 (centres undefined) | 58.6% | 60.7% | 41.4% | 70.3% | 67.9% | 35.5% | 5.75% (active) | 77.1% | 55% | 89.3% | 73.4% | 54.1% | 63.9% | 47.1% | 71.4% | 59.8% | 54.6% | 46.8% | 64.9% | 27.5%
5 | COc1ccc2c(CCC(c3ccccc3)c3ccccc3)c3[n+](cc2c1OC)CCc1cc2c(cc1-3)OCO2 | 47.1% | 6.26% (active) | 37.1% | 20.6% | 10.5% | -39.8% (active) | -99.6% (active) | -43.5% (active) | -58.5% (active) | 3.87% (active) | -15% (active) | 24.7% | 0.0445% (active) | 45.6% | 8.09% (active) | 23.4% | 60.2% | – | 6.45% (active) | -10.1% (active)
6 | CC(C)[C@@H](C)/C=C/[C@@H](C)[C@H]1CCC2=C3C=CC4=CC(=O)CC[C@]4(C)[C@H]3CC[C@@]21C | 99.7% | 74.3% | 96.7% | 100% | 88.7% | 62.8% | 89.5% | 94.9% | 101% | 113% | 101% | 99.1% | 101% | 92% | 87.8% | 109% | 93.9% | – | 82.2% | 85.5%
7 | CCC1(/C=N/NC(N)=S)NC(=O)NC1=O (centres undefined) | 107% | 94.9% | 95.9% | 109% | 86.8% | 85.1% | 102% | 104% | 102% | 111% | 109% | 104% | 95.6% | 87.5% | 102% | 109% | 94.1% | – | 102% | 90%
8 | CCNCCNc1cc(-c2ccc(Cl)c(Cl)c2)c(C#N)c2nc3ccccc3n12 | -84% (active) | -87.3% (active) | -88.4% (active) | -74.2% (active) | -95.5% (active) | -83% (active) | -93.5% (active) | -74.2% (active) | -93.4% (active) | -81% (active) | -83.1% (active) | -80% (active) | -68.9% (active) | -84% (active) | -84.3% (active) | -90.5% (active) | -95.4% (active) | -76.6% (active) | -30.3% (active) | -43.4% (active)
9 | COC(=O)[C@]12CC[C@@H](C)[C@H](C)[C@@H]1C1=CC[C@@H]3[C@@]4(C)C[C@@H](OC(=O)/C=C/c5ccccc5)[C@H](O)[C@@](C)(CO)[C@@H]4[C@H](O)C[C@@]3(C)[C@]1(C)CC2 | -20.9% (active) | -49.3% (active) | 44.1% | 14.3% | -28.5% (active) | 11.3% | 18.3% | 21.4% | -96.4% (active) | 4.73% (active) | 47.8% | 33.8% | -83.2% (active) | 19.6% | 18.1% | 3.47% (active) | 15.6% | – | 18.8% | 0.848% (active)
10 | COC(=O)[C@]12CC[C@@H](C)[C@H](C)[C@@H]1C1=CC[C@@H]3[C@@]4(C)C(C#N)=CC(C)=C4CC[C@@]3(C)[C@]1(C)CC2 | 89.5% | 73.7% | 84.5% | 96.3% | 87.2% | 68.9% | 86.3% | 69.3% | 92.1% | 91.4% | 82.9% | 92.8% | 93.3% | 84.8% | 99.2% | 79% | 76.8% | – | 16% | 78.8%
11 | C=C1C(=O)O[C@H]2[C@H]1CC/C(CNC(=O)c1cc3cc(OC)ccc3[nH]1)=C\CC[C@@]1(C)O[C@@H]21 | -78.4% (active) | -70.9% (active) | 51.4% | 44% | 14.5% | -52.5% (active) | -39.2% (active) | -66.1% (active) | -93.5% (active) | -59.3% (active) | -42.7% (active) | -55.9% (active) | -38.5% (active) | -75.8% (active) | -83% (active) | -76.2% (active) | -74.1% (active) | – | -19.3% (active) | -31% (active)
12 | CCN(CC)CCCC(C)Nc1cc(-c2ccc(C(F)(F)F)cc2)c(C#N)c2nc3ccccc3n12 (centres undefined) | 3.48% (active) | -2.76% (active) | -56.1% (active) | 34.9% | 3.09% (active) | 22.1% | -89.9% (active) | -67.3% (active) | -80.6% (active) | -64.7% (active) | 79.3% | 35.6% | -30.3% (active) | -76.5% (active) | 68.2% | -65.2% (active) | 52.2% | – | -7.3% (active) | -28.2% (active)
13 | CC1(/C=N/NC(N)=S)NC(=O)NC1=O (centres undefined) | 104% | 93.3% | 90.6% | 108% | 94.5% | 93% | 100% | 95.6% | 101% | 117% | 105% | 99.1% | 95.5% | 96.5% | 96.5% | 108% | 96.7% | – | 100% | 82%
14 | O=C(NCCO)Nc1ccc(-c2nc(N3CCOCC3)c3cccn3n2)cc1 | 11.5% | 14.4% | -31.9% (active) | 18.3% | 18.3% | 9.72% (active) | -27.6% (active) | -37.7% (active) | 4.86% (active) | -7.13% (active) | -9.19% (active) | 3.13% (active) | 5.36% (active) | -18.2% (active) | -23.5% (active) | 9.2% (active) | 9.37% (active) | -54.8% (active) | – | 16.2%
